Reference: the supplement of paper PMC10338343
± gives the standard deviation.

System: MILI (PIWIL2) piRISC loaded with L1MC piRNA (26 nt)
Assay: pre-steady-state target cleavage rate (min^-1); guide: L1MC piRNA 5'p-UAACUAAAUACUAUGCAAGCUGUAGG; MIWI and MILI are mouse PIWI proteins and EfPiwi is from a freshwater sponge; tags in brackets are library labels; higher = faster piRNA-guided slicing of the target
Settings: auxiliary factor: 500 nM mouse GTSF1
Method: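 Cleave-'n-Seq: a library of target RNAs (target site embedded in constant flanks, ACAGCATTCCGCGTTAGTGATATCCG... 5' flank; DNA-blocked outside the site) at 0.1 nM was incubated with 1 nM active mouse MILI or MIWI piRISC (synthetic 5'-monophosphorylated piRNA guide) with or without 500 nM mouse GTSF1 at 33 °C for 1 min to 16 h. Uncleaved targets were sequenced and normalised to non-target controls, and the pooled three trials were fitted to a burst-and-steady-state model to give the pre-steady-state cleavage rate (min^-1; k3 is constrained to at most 1e-4). Sequence is the target site only; target names encode pairing extent (gX:gY) and contiguous / 1-mismatch / 2-mismatch / bulge geometry. Fits with R² ≤ 0 are excluded.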

UCCUGGUUCAGCUUGCAUAGUAAUUAGUUA and UCCUCCUACAGCUACCAUAGUAUUUAGUUA are within error of each other in “pre-steady-state target cleavage rate” value: 0.235 ± 0.024 for the first, 0.2 ± 0.021 for the second.

Going from UCCUCCUACAGCAUGCAUAGUAUAUAGUUA to UCCUGGAUGUCGAACGUAUGUAUUUUGUAA, the “pre-steady-state target cleavage rate” value falls from 0.243 ± 0.021 to under 0.0001.

Compared with UCCUGGAACAGCUUGCAUAGUAUUUGGUUA, UCCUGGUACUGCUUGCAUAGUAUUUAGUAA is lower in “pre-steady-state target cleavage rate” value: 0.221 ± 0.026 for the first, 0.0986 ± 0.018 for the second.

UCCUGGAUGUCCUUGCAUAGUAUUUACAUA and UCCUGGUACAGCUUGCAUAGUAUGUAGUUA are within error of each other in “pre-steady-state target cleavage rate” value: 0.039 ± 0.013 for the first, 0.03 ± 0.011 for the second.

Compared with UCCUCCUUCAGCUUGCAUACUAUUUAGUUA, UCCUGGAUGAGCUAGCAUAGUAUUUAGUAA is higher in “pre-steady-state target cleavage rate” value: 0.0786 ± 0.013 for the first, 0.168 ± 0.021 for the second.

UCCUGGAACAGCUUGCAUAGUAUUUUAGUUA and UCCUCCUACAGCAUGCAUAGUAAUUAGUUA are within error of each other in “pre-steady-state target cleavage rate” value: 0.241 ± 0.02 for the first, 0.251 ± 0.024 for the second.

Compared with UCCUCCUACAGCUGGCAUAGUAUUUAGUUA, UCCUGGAACAGCUUGCAUAGUAAUUUAGUUA is lower in “pre-steady-state target cleavage rate” value: 0.294 ± 0.02 for the first, 0.14 ± 0.012 for the second.

UCCUGCUUCAGGUUGCAUAGUAUUUAGUUA and UCCUGCUACAUCUUGCAUAGUAUUUAGUUA are within error of each other in “pre-steady-state target cleavage rate” value: 0.235 ± 0.015 for the first, 0.239 ± 0.02 for the second.

First: UCCUGGAUGUCCUUGCAUACUAUUUAGUUA
Second: UCCUGGUACACCUUGCAUAGUAAUUAGUUA
The “pre-steady-state target cleavage rate” value of the first is lower: 0.0324 ± 0.01 for the first, 0.491 ± 0.14 for the second.

UCCUGGAUGUGGUUGCAUAGUAAUUAGUUA and UCCUGGAACUGCUUGCAUAGUAUAUAGUUA are within error of each other in “pre-steady-state target cleavage rate” value: 0.162 ± 0.034 for the first, 0.128 ± 0.021 for the second.

UCCUGGAACAGCUUGCAUAGAAUUAAGUUA and UCCUGGAUCAGCUUGCAUAGUAUUUUGAUA are within error of each other in “pre-steady-state target cleavage rate” value: 0.051 ± 0.014 for the first, 0.0355 ± 0.013 for the second.

For UCCUGGAUGAGCUUGCAUAGUAUAUAGUUA, the “pre-steady-state target cleavage rate” value was 0.24 ± 0.031.

Same assay, conditions: auxiliary factor: none (no GTSF1)

UCCUGGUUCAGCUUGCAUAGUAAUUAGUUA and UCCUCCUACAGCUACCAUAGUAUUUAGUUA are within error of each other in “pre-steady-state target cleavage rate” value: 0.00723 ± 0.0031 for the first, 0.00448 ± 0.0023 for the second.

UCCUCCUACAGCAUGCAUAGUAUAUAGUUA and UCCUGGAACAGCUUGCAUAGUAUUUGGUUA are within error of each other in “pre-steady-state target cleavage rate” value: 0.00579 ± 0.0023 for the first, 0.00881 ± 0.0026 for the second.

Going from UCCUGGAUGUCGAACGUUAGUAUUAACUUA to UCCUCCUUCAGCUUGCAUACUAUUUAGUUA, the “pre-steady-state target cleavage rate” value rises from under 0.0001 to 0.00296 ± 0.0027.

UCCUGGAUGAGCUAGCAUAGUAUUUAGUAA and UCCUGGAACAGCUUGCAUAGUAUUUUAGUUA are within error of each other in “pre-steady-state target cleavage rate” value: 0.00735 ± 0.0023 for the first, 0.0048 ± 0.0033 for the second.

UCCUCCUACAGCAUGCAUAGUAAUUAGUUA and UCCUCCUACAGCUGGCAUAGUAUUUAGUUA are within error of each other in “pre-steady-state target cleavage rate” value: 0.00544 ± 0.0019 for the first, 0.00732 ± 0.0023 for the second.

UCCUGGAACAGCUUGCAUAGUAAUUUAGUUA and UCCUGCUUCAGGUUGCAUAGUAUUUAGUUA are within error of each other in “pre-steady-state target cleavage rate” value: 0.00593 ± 0.0025 for the first, 0.0111 ± 0.003 for the second.

First: UCCUGCUACAUCUUGCAUAGUAUUUAGUUA
Second: UCCUGGAUGUCCUUGCAUACUAUUUAGUUA
The “pre-steady-state target cleavage rate” value of the first is higher: 0.0095 ± 0.0022 for the first, 0.00339 ± 0.0025 for the second.

UCCUGGUACACCUUGCAUAGUAAUUAGUUA and UCCUGGAUGUGGUUGCAUAGUAAUUAGUUA are within error of each other in “pre-steady-state target cleavage rate” value: 0.00374 ± 0.0032 for the first, 0.00751 ± 0.0032 for the second.

UCCUGGAACUGCUUGCAUAGUAUAUAGUUA and UCCUGGAUGAGCUUGCAUAGUAUAUAGUUA are within error of each other in “pre-steady-state target cleavage rate” value: 0.00491 ± 0.0025 for the first, 0.00759 ± 0.0023 for the second.
